Measurements reported in PubChem BioAssay (EPA / NIEHS).
Results filed as inconclusive are left out. Activity calls are given as the source filed them. Rule for the calls: active = hit-call score of the fitted dose curve at least 0.9, where 1 is the maximum; inconclusive = response in the unintended direction; inactive = score below 0.9.

assay: ACEA_ER_AUC_viability: ACEA Biosciences xCELLigence Real-Time Cell Analysis on Estrogen Receptor Agonism for Viability (AID 2283782);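 note: hit means loss of impedance signal meaning reduced cell growth or viability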
Summary of the method: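 Read-out: real-time electrical impedance (RT-CES) area under curve, loss of signal taken as reduced viability, normalized to DMSO baseline. T-47D cells, charcoal-stripped serum medium, compounds up to 100 uM final, continuous exposure, 80 h.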

| Compound | AC50 | outcome |
| --- | --- | --- |
| Nc1ncn([C@@H]2O[C@H](CO)[C@@H](O)[C@H]2O)c(=O)n1 | 3.22 µM (active) | – |
| CCN(Cc1cccc(S(=O)(=O)O)c1)c1ccc(C(=C2C=CC(=[N+](CC)Cc3cccc(S(=O)(=O)[O-])c3)C=C2)c2ccccc2)cc1 | – | inactive |
| C=C(C)c1cccc(C(C)(C)N=C=O)c1 | – | inactive |
| O=[N+]([O-])c1ccc(CO)cc1 | – | inactive |
| c1ccc2c(c1)ccc1ncccc12 | – | inactive |
| O=CN1CCCCC1 | – | inactive |
| CC(CC=O)c1ccccc1 (stereo not given) | 50 µM (active) | – |
| Nc1ccc(Cl)cc1Cl | 29.2 µM (active) | – |
| O=C1C=CC(=O)O1 | – | inactive |
| CC(C)=CC1CC(C)CCO1 (stereo not given) | – | inactive |
| NC(=O)NNC(N)=O | – | inactive |
| CCCCCCCC[N+](C)(CCCCCCCC)CCCCCCCC | 1.92 µM (active) | – |
| CCCCCCCCCCC=CC#N | 50 µM (active) | – |
| CNC(=S)NN | – | inactive |
| Cc1cc(C)c(C)c(O)c1 | – | inactive |
